Results as given in PubChem BioAssay AID1159580 (chemical genetic matrix, 2015).
Out of some 5,500 compounds screened, about 2,000 (36%) were called active. Inconclusive results (about 18%) are left out. No stated cut-off is given here; in the data, active means normalized growth mostly below about 0.91 (no sharp cut-off); inconclusive means no clear call, values can overlap the other calls; inactive means mostly above about 0.92. Some of the results follow.

Test: chemical genetic growth profiling, strain panel (AID 1159580);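 further: tested at 20 µM; growth read once vehicle control cultures reached saturation at 30 °C; 1 = growth at the plate median or of vehicle wells; lower values mean less growth of the strain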
Conditions: growth OD

Measured: normalized growth

Cc1occc(=O)c1O
inactive: S. cerevisiae deletion strains, locus YKL009W, strain mrt4, active compounds read low 1.01 | S. cerevisiae deletion strains, locus YKL068W, active compounds read low 1 | S. cerevisiae deletion strains, locus YKL085W, strain MDH1 (second series), active compounds read low 1 | S. cerevisiae deletion strains, locus YKL085W, strain MDH1, active compounds read low 1 | S. cerevisiae deletion strains, locus YKL160W, strain elf1, active compounds read low 0.962 | S. cerevisiae deletion strains, locus YKR001C, strain vps1, active compounds read low 1.03 | S. cerevisiae deletion strains, locus YKR026C, strain gcn3, active compounds read low 0.97 | S. cerevisiae deletion strains, locus YKR091W, strain srl3, active compounds read low 0.962 | S. cerevisiae deletion strains, locus YLL001W, strain dnm1, active compounds read low 0.96 | S. cerevisiae deletion strains, locus YLL026W, active compounds read low 0.961 | S. cerevisiae deletion strains, locus YLL041C, strain sdh2, active compounds read low 0.977 | S. cerevisiae deletion strains, locus YLR027C, strain aat2, active compounds read low 0.97 | S. cerevisiae deletion strains, locus YLR039C, strain RIC1, active compounds read low 1.01 | S. cerevisiae deletion strains, locus YLR058C, strain SHM2, active compounds read low 1.01 | S. cerevisiae deletion strains, locus YLR102C, strain apc9, active compounds read low 1.01 | S. cerevisiae deletion strains, locus YLR113W, strain HOG1, active compounds read low 1.03 | S. cerevisiae deletion strains, locus YLR221C, strain rsa3, active compounds read low 0.96 | S. cerevisiae deletion strains, locus YLR258W, strain gsy2, active compounds read low 0.973 | S. cerevisiae deletion strains, locus YLR262C, strain YPT6 (second series), active compounds read low 0.964 | S. cerevisiae deletion strains, locus YLR262C, strain YPT6, active compounds read low 1.01 | S. cerevisiae deletion strains, locus YLR268W, strain sec22, active compounds read low 1.01 | S. cerevisiae deletion strains, locus YLR320W, strain mms22, active compounds read low 0.95 | S. cerevisiae deletion strains, locus YLR330W, strain CHS5, active compounds read low 0.999 | S. cerevisiae deletion strains, locus YLR342W, strain FKS1 (second series), active compounds read low 1 | S. cerevisiae deletion strains, locus YLR342W, strain FKS1, active compounds read low 0.974 | S. cerevisiae deletion strains, locus YLR357W, strain rsc2, active compounds read low 0.941 | S. cerevisiae deletion strains, locus YLR370C, strain arc18, active compounds read low 0.98 | S. cerevisiae deletion strains, locus YLR371W, strain rom2, active compounds read low 1.02 | S. cerevisiae deletion strains, locus YLR384C, strain iki3, active compounds read low 0.969 | S. cerevisiae deletion strains, locus YLR418C, strain cdc73, active compounds read low 1.03 | S. cerevisiae deletion strains, locus YML016C, strain PPZ1, active compounds read low 1 | S. cerevisiae deletion strains, locus YML032C, strain rad52, active compounds read low 1.01 | S. cerevisiae deletion strains, locus YML120C, strain ndi1, active compounds read low 0.95 | S. cerevisiae deletion strains, locus YML124C, strain tub3, active compounds read low 1.01 | S. cerevisiae deletion strains, locus YMR058W, strain fet3, active compounds read low 0.971 | S. cerevisiae deletion strains, locus YMR078C, strain ctf18, active compounds read low 1.01 | S. cerevisiae deletion strains, locus YMR125W, strain sto1, active compounds read low 0.935 | S. cerevisiae deletion strains, locus YMR129W, active compounds read low 0.972 | S. cerevisiae deletion strains, locus YMR205C, strain PFK2, active compounds read low 0.948 | S. cerevisiae deletion strains, locus YMR223W, strain ubp8, active compounds read low 0.998 | S. cerevisiae deletion strains, locus YMR231W, strain pep5, active compounds read low 0.976 | S. cerevisiae deletion strains, locus YMR307W, strain GAS1, active compounds read low 0.968 | S. cerevisiae deletion strains, locus YNL067W, strain RPL9B, active compounds read low 1 | S. cerevisiae deletion strains, locus YNL071W, strain lat1, active compounds read low 0.979 | S. cerevisiae deletion strains, locus YNL128W, strain TEP1, active compounds read low 1.03 | S. cerevisiae deletion strains, locus YNL183C, strain NPR1, active compounds read low 0.97 | S. cerevisiae deletion strains, locus YNL209W, strain ssb2, active compounds read low 0.971 | S. cerevisiae deletion strains, locus YNL233W, strain BNI4, active compounds read low 1.01 | S. cerevisiae deletion strains, locus YNL248C, strain rpa49, active compounds read low 0.975 | S. cerevisiae deletion strains, locus YNL250W, strain rad50, active compounds read low 1 | S. cerevisiae deletion strains, locus YNL271C, strain bni1, active compounds read low 1.02 | S. cerevisiae deletion strains, locus YNL298W, strain CLA4, active compounds read low 1.05 | S. cerevisiae deletion strains, locus YNL307C, strain MCK1, active compounds read low 1.02 | S. cerevisiae deletion strains, locus YNL322C, strain KRE1 (second series), active compounds read low 0.943 | S. cerevisiae deletion strains, locus YNL322C, strain KRE1, active compounds read low 1 | S. cerevisiae deletion strains, locus YNR049C, strain mso1, active compounds read low 0.958 | S. cerevisiae deletion strains, locus YNR052C, strain pop2, active compounds read low 1.01 | S. cerevisiae deletion strains, locus YOL012C, strain htz1 1.37 | S. cerevisiae deletion strains, locus YOL147C, strain pex11, active compounds read low 1.01 | S. cerevisiae deletion strains, locus YOR001W, strain rrp6, active compounds read low 0.983 | S. cerevisiae deletion strains, locus YOR061W, strain CKA2, active compounds read low 1.01 | S. cerevisiae deletion strains, locus YOR069W, strain VPS5, active compounds read low 1.01 | S. cerevisiae deletion strains, locus YOR070C, strain gyp1, active compounds read low 0.969 | S. cerevisiae deletion strains, locus YOR080W, strain dia2, active compounds read low 0.961 | S. cerevisiae deletion strains, locus YOR083W, strain WHI5, active compounds read low 0.952 | S. cerevisiae deletion strains, locus YOR106W, strain vam3, active compounds read low 0.942 | S. cerevisiae deletion strains, locus YOR136W, strain idh2, active compounds read low 1.02 | S. cerevisiae deletion strains, locus YOR144C, strain elg1, active compounds read low 1.01 | S. cerevisiae deletion strains, locus YOR184W, strain ser1, active compounds read low 1.03 | S. cerevisiae deletion strains, locus YOR231W, strain MKK1, active compounds read low 1.02 | S. cerevisiae deletion strains, locus YOR265W, strain rbl2, active compounds read low 0.971 | S. cerevisiae deletion strains, locus YOR270C, strain vph1, active compounds read low 0.931 | S. cerevisiae deletion strains, locus YOR290C, strain snf2, active compounds read low 0.916 | S. cerevisiae deletion strains, locus YOR316C, strain cot1, active compounds read low 1.01 | S. cerevisiae deletion strains, locus YPL051W, strain arl3, active compounds read low 0.973 | S. cerevisiae deletion strains, locus YPL055C, strain LGE1, active compounds read low 1.01 | S. cerevisiae deletion strains, locus YPL078C, strain atp4, active compounds read low 0.968 | S. cerevisiae deletion strains, locus YPL106C, strain sse1, active compounds read low 0.924 | S. cerevisiae deletion strains, locus YPL240C, strain hsp82, active compounds read low 0.983 | S. cerevisiae deletion strains, locus YPL241C, strain CIN2, active compounds read low 1 | S. cerevisiae deletion strains, locus YPL256C, strain CLN2, active compounds read low 1.01 | S. cerevisiae deletion strains, locus YPR119W, strain clb2, active compounds read low 1 | S. cerevisiae deletion strains, locus YPR141C, strain kar3, active compounds read low 1 | S. cerevisiae deletion strains, locus YPR163C, strain tif3, active compounds read low 1 | S. cerevisiae deletion strains, locus YPR167C, strain met16, active compounds read low 1.01 | S. cerevisiae deletion strains, strain wtn01, active compounds read low 0.993 | S. cerevisiae strains, strain wild type, active compounds read low 1
